Compounds without any hit were thinned out: in the full panel of roughly 79,000, 15% have a hit. Unmarked numbers belong to inactive results. Activity calls are given as the source filed them. Rule as the data show it: active = growth inhibition above about 70%; inactive = the rest.
Assays:
[1] = NCI Yeast Anticancer Drug Screen. Data for the rad50 strain (AID 155);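 also: 0% = growth of vehicle-only cultures of the same strain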; settings: S. cerevisiae rad50 strain growth inhibition; at 50.0 µM; active compounds read high
Procedure, shortened: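 Growth of the mutant yeast was measured after compound exposure and referenced to vehicle-treated cultures.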

[2] = NCI Yeast Anticancer Drug Screen. Data for the mec2-1 strain (AID 157); settings: S. cerevisiae mec2-1 strain, at 50.0 µM, active compounds read high
Procedure, shortened: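 Yeast mec2-1 mutant treated with compound. Readout: growth inhibition vs vehicle controls.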

[3] = NCI Yeast Anticancer Drug Screen. Data for the sgs1 mgt1 strain (AID 161);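 also: 0% = growth of cultures given vehicle only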; settings: S. cerevisiae sgs1 mgt1 strain, at 50.0 µM, active compounds read high
Procedure, shortened: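 Read-out: growth inhibition vs vehicle controls. Cells: mutant yeast strain deficient in DNA damage repair.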

[4] = NCI Yeast Anticancer Drug Screen. Data for the cln2 rad14 strain (AID 165);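 also: 0% = growth equal to vehicle treated cultures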; settings: S. cerevisiae cln2 rad14 strain, at 50.0 µM, active compounds read high
Procedure, shortened: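 cln2 rad14 yeast strain; compound exposure; growth inhibition read vs vehicle controls.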

[5] = NCI Yeast Anticancer Drug Screen. Data for the bub3 strain (AID 167); settings: S. cerevisiae bub3 mutant strain, at 50.0 µM, active compounds read high
Procedure, shortened: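 Whole-cell yeast assay. The mutant strain was incubated with compounds, and growth inhibition was determined by comparison with vehicle-treated cells.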

[6] = NCI Yeast Anticancer Drug Screen. Data for the mlh1 rad18 strain (AID 175); settings: S. cerevisiae mlh1 rad18 strain growth inhibition; at 50.0 µM; active compounds read high
Procedure, shortened: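 Yeast w/ defined DNA-repair lesions; compound exposure; growth vs vehicle controls → % inhibition.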

| SMILES | growth inhibition [1] | growth inhibition [2] | growth inhibition [3] | growth inhibition [4] [%] | growth inhibition [5] | growth inhibition [6] [%] |
| --- | --- | --- | --- | --- | --- | --- |
| C/C(CCc1ccccc1)=N/Nc1ccc([N+](=O)[O-])cc1[N+](=O)[O-] | 0.65% | -4.75% | 10.2% | 0.05 | 13.4% | -4.55 |
| CC(C)(C)OC(=O)N(CCCN)CCCCN(CCCN)C(=O)OC(C)(C)C | 8.45% | -9.5% | 5.25% | 12.8 | -5.55% | -62 |
| CCCCSCCO | -0.65% | -0.2% | -4% | -12.4 | -4.4% | 0.7 |
| COc1ccc(-c2oc3cc(OC)c(OC)c(O)c3c(=O)c2OC)cc1 | 7.45% | 0.25% | 3.05% | 9.05 | 13.8% | -56.5 |
| COc1ccc(CCC2c3cc(OC)c(OC)cc3CCN2C)cc1OC (centres undefined) | -41.5% | -15.7% | -6.75% | 5.35 | -19.9% | -4.85 |
| CCCNCc1cccc2ccnc(C)c12 | 40.9% | 9.6% | 0.45% | 17.6 | 15.9% | 28.6 |
| NC(=O)C(=O)N/N=C1\C(=O)N(c2ccc(Cl)cc2Cl)C(=O)C1C(=O)Nc1ccc(Cl)cc1Cl (centres undefined) | -0.65% | -0.55% | -15.5% | 22.4 | -14.2% | -16.3 |
| O=C(/C=C\c1ccco1)NC(=O)NC(=O)N1CCCCC1 | -0.7% | -22.3% | -2.05% | -16.4 | -9.15% | 4.7 |
| CN1C(=O)N(c2ccccc2)C2(CCN(CC3COc4ccccc4O3)CC2)C1=O (centres undefined) | 4.05% | -4.45% | 21.6% | 4.7 | -6.9% | 8.75 |
| NC(=O)Nc1ccc([N+](=O)[O-])cc1 | 4.65% | -2.9% | -2.6% | -51.6 | -11.9% | 2.05 |
| CCN(CC)c1ccc(N=C2C=C(C(=O)Nc3ccc(S(C)(=O)=O)cc3)C(=O)c3ccccc32)c(C)c1 | -15.8% | -29.5% | 2.55% | 6.6 | -4.2% | -17.2 |
| CSc1nc2ccc(NCn3c(=O)sc4cc(Br)ccc43)cc2s1 | 1% | 38.9% | 4.6% | 30.9 | 65.5% | 42 |
| N#CCCN(C1=NN(C(=O)CC(=O)Nc2ccccc2Cl)C(c2ccccc2)C1)c1ccc(Cl)cc1 (centres undefined) | 28.4% | 19.1% | -10.1% | 25.9 | 16.1% | 3.95 |
| COc1cc2c(cc1OC)C(Cc1cc(Br)c(OC)c(OC)c1)=[N+](C)CC2 | 1.65% | 4.4% | -12.4% | 9.65 | 1.05% | 11.2 |
| CC(C)S(=O)(=O)/C=C(\I)c1ccccc1 | 3.7% | 8.7% | -11.2% | 6.9 | 33.2% | -11.4 |
| Nc1nc(N)c2cc(S(=O)(=O)c3ccc(Cl)cc3)ccc2n1 | 21.9% | 36.1% | 12.5% | -12.2 | 17.8% | 28.6 |
| CCC(=O)Nc1ccc(F)cc1 | -4.65% | 1.45% | -0.45% | -27.4 | -10.9% | 4.3 |
| O=C(O)c1cccc2ccc3cccc(C(=O)O)c3c12 | -5.35% | -6.05% | -0.45% | -74.8 | 2% | -17.2 |
| Fc1c(F)c(F)c(SN=S=Nc2ccccc2)c(F)c1F | 13.4% | 12.1% | 13.3% | -1.35 | 15.1% | 26.9 |
| CC(=O)OCC(OC(C)=O)C(OC1OC(COC(C)=O)C(OC(C)=O)C(OC(C)=O)C1OC(C)=O)C(OC(C)=O)C(C=O)OC(C)=O (centres undefined) | -0.2% | 10.8% | 9.75% | -5.75 | -3.8% | -7.95 |

| SMILES | growth inhibition [1] | growth inhibition [2] | growth inhibition [3] | growth inhibition [4] [%] | growth inhibition [5] | growth inhibition [6] [%] |
| --- | --- | --- | --- | --- | --- | --- |
| CCC1(O)CC2CN(CCc3c([nH]c4ccccc34)C(C(=O)OC)(c3cc4c(cc3OC)N(C)C3C(O)(C(=O)NCCSSCCNC(=O)C5(O)C(O)C6(CC)C=CCN7CCC8(c9cc(C%10(C(=O)OC)CC%11CN(CCc%12c%10[nH]c%10ccccc%12%10)CC(O)(CC)C%11)c(OC)cc9N(C)C58)C76)C(O)C5(CC)C=CCN6CCC43C65)C2)C1 (centres undefined) | 23.4% | 11.4% | 24.9% | 42.8 | 40.1% | 37.6 |
| COC(=O)CC1(O)C(C=C(C)C)C(C(=O)OC)C(=O)C(C(=O)OC)C1C(=O)OC (centres undefined) | -10.8% | -7.15% | -28.9% | -3.5 | -32.2% | -1.25 |
| CC(C)=CC1CC(=O)C1(C)Sc1ccccc1 (centres undefined) | 26.9% | -1.5% | 24.2% | 12.9 | 4.7% | 2.95 |
| CCOC(=O)C(=O)N=Nc1nc2c(O)c3ccccc3c(O)c2s1 | 78.2% (active) | 87.8% (active) | 83% (active) | 45.8 | 89.2% (active) | 58.5 |
| COC(=O)CC1C=CC(OC)[C@@]2(C)C(=O)C(OC)=CC(=O)[C@@H]12 (some centres undefined) | 8.7% | -15.1% | -11.4% | 19.6 | 2.4% | -3.45 |
| CSc1nnn(C(C)(C)C)n1 | 5.35% | 6% | -3.5% | -15.9 | -8.75% | 8.8 |
| CC1=C(C(=O)OCCO[N+](=O)[O-])C(c2ccccc2C(F)(F)F)C(C(=O)OC(C)C)=C(C)N1 (centres undefined) | 45.5% | 17.4% | 32.9% | 53 | 30% | -27.1 |
| Cc1ccc2cccc(-c3cccc4ccccc34)c2n1 | 5.3% | 7.9% | 3.4% | -0.05 | -2.35% | 28.8 |
| O=c1c(-c2ccccc2)c2oc(c1-c1ccccc1)CSCc1cccc(c1)CSC2 | 15% | -0.1% | -3.55% | -28.9 | -20.6% | 7.8 |
| O=C1CC2(C(=O)N1CN1CCOCC1)c1ccccc1-c1ccccc12 | -7.55% | -4.5% | 15.6% | 3.7 | 4.05% | -11.1 |
| CC(=O)c1c(-c2nc(=S)[nH]c(C)c2C(C)=O)nc(=S)[nH]c1C | 15.1% | 9.95% | 6.3% | 0.45 | -1.45% | 16.8 |
| O=c1[nH]c(Nc2ccc(F)c(Cl)c2)nc2nc[nH]c12 | 4.4% | 6.85% | 4.6% | -4.75 | 2.55% | -23.7 |
| Cc1cc(=O)oc2cc(OC(=O)Nc3ccc(F)c([N+](=O)[O-])c3)ccc12 | 7.85% | 45.2% | 27.1% | -11.8 | 53.9% | 12.5 |
| CCOC(=O)Cc1cc(C)c2ccccc2n1 | -7.75% | -5.65% | 4.3% | -19.6 | -9.4% | 7.45 |
| Cc1cc(C)c(C)c(C(=O)OC(C)C)c1C | 2.7% | -9.7% | 3.35% | 15.4 | -3.85% | -8.55 |
| Cc1cccc(C(C)C)c1NC(=O)C(=O)C(C#N)c1ccc(CC#N)cc1 (centres undefined) | -27.9% | 2.4% | 17.9% | -40 | 1.55% | 14.2 |
| O=C1/C(=N\N(C(=O)c2ccccc2)c2ccccc2)c2cccc3cccc1c23 | 11.8% | 49% | 20.4% | 12.2 | 24.9% | 35.9 |
| O=C(O)c1cccc(S(=O)(=O)NN2C(=O)CSC2c2ccccc2)c1 (centres undefined) | -22.4% | -18.5% | 5.55% | 4.45 | 3.7% | -11.3 |
| CSc1nnc(SCc2nn3c(=O)cc(C)nc3s2)s1 | -7.9% | -0.85% | 0.4% | 10 | 5.55% | 10.6 |

From PubChem BioAssay (NCI)
